Records with an inconclusive call do not appear. Active and inactive are the calls of the source. The calls were made as follows: active = hit-call score of the fitted dose curve at least 0.9, where 1 is the maximum; inconclusive = response in the unintended direction; inactive = score below 0.9.

By AC50 is commonly meant the concentration at which the activity in the assay is half-maximal.

Bile acid receptor (Homo sapiens), sequence (Q96RI1 whole entry, looked up, the tested form may be a part): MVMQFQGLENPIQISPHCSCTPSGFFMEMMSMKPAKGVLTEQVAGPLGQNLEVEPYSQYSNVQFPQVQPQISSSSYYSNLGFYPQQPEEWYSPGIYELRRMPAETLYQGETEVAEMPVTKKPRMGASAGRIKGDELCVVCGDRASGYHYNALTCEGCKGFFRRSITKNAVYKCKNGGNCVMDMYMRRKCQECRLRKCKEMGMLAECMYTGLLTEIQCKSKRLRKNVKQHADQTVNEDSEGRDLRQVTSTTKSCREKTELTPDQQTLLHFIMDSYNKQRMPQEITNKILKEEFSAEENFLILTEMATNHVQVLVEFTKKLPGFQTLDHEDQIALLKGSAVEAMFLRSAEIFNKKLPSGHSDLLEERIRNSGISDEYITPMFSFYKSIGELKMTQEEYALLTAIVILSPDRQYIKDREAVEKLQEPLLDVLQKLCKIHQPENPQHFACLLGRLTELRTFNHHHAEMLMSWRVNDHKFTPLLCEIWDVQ

For this test, the target named is Bile acid receptor (Homo sapiens) (UniProt Q96RI1). The test is described as follows: ATG_FXR_TRANS: Attagene TRANS-FACTORIAL HepG2 Assay for Farnesoid X Receptor (FXR) (AID 2282979).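 Also: hits raise reporter mRNA above DMSO so AC50 marks FXR activation.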 The conditions noted are these: HepG2 Attagene TRANS FXR-GAL4 reporter transcription. As to the method:
ATG_TRANS is a cell-based, multiplexed-readout assay that uses HepG2, a human liver cell line, with measurements taken at 24 hours after chemical dosing in a 24-well plate.ATG_FXR_TRANS is one of 30 assay component(s) measured or calculated from the ATG_TRANS assay. It is designed to make measurements of mRNA induction, a form of inducible reporter, as detected with fluorescence intensity signals by Reverse transcription polymerase chain reaction (RT-PCR) and Capillary electrophoresis technology.Data from the assay component ATG_FXR_TRANS was analyzed into 1 assay endpoint. This assay endpoint, ATG_FXR_TRANS, was analyzed in the positive analysis fitting direction relative to DMSO as the negative control and baseline of activity. Using a type of inducible reporter, measures of mRNA for gain-of-signal activity can be used to understand the reporter gene at the transcription factor-level as they relate to the gene NR1H4. Furthermore, this assay endpoint can be referred to as a primary readout, because this assay has produced multiple assay endpoints where this one serves a reporter gene function. To generalize the intended target to other relatable targets, this assay endpoint is annotated to the nuclear receptor intended target family, where the subfamily is non-steroidal.
Human liver HepG2 cells are transiently transfected with multiple reporter transcription units (MRTUs) in 6-well plates using FuGene 6 reagent (Roche; 3 ml FuGene/1 mg DNA). The MRTU constructs are regulated by a cis-regulating element (promoter). […] A major difference between the CIS and TRANS system is that in CIS activities of endogenous TFs are measured, whereas the TRANS assay evaluates changes in activities of exogenous, chimeric NR-Gal4 proteins. […] At the end of 24 hour incubation, total RNA was isolated using TriZol reagent (Invitrogen). The isolated RNA is then reverse-transcribed using oligo(dT) primer and Mo-MLV reverse transcriptase (Invitrogen) with DNAse I (Ambion) treatment for 30 min. The one-tenth of the produced cDNA was amplified by PCR using Taq DNA polymerase (Invitrogen) and two reporter sequence-specific primers. The PCR products were fluorescently labeled by primer extension with 6-arboxyfluorescein (6-FAM) 5'-labeled reporter sequence-specific primer (2 min at 95 C, 20 s at 68 C and 10 min at 72 C) and these products were digested with 5U of HpaI (New England Biolabs) for 2h at 37 C. The fragments were purified using Qiaquick PCR columns (Qiagen), analyzed on an ABI 3130xL genetic analyzer (Applied Biosystems) with peak positions identified by using a set of X-rhodamine (ROX)-labeled MapMarker1000 molecular weight standards (BioVentures). The raw capillary electrophoresis data was processed using Attagraph software (Attagene).
As for `CC(=O)C1C(=O)C=C(C)OC1=O` (stereo not given), the result was inactive.
On the same count and under the same terms, for `CCC=C(C)C=O` the value was “inactive”.
On the same count and under the same terms, for `CC(=O)CC(=O)N(C)C` the value was “inactive”; for `CCCCCCOC(C)=O`, “inactive”.
Turning to `CC=CC(=O)C1=C(C)C=CCC1(C)C`, the call was inactive.
Same read-out and setting: the entry for `C=C1CC[C@H]2O[C@]2(C)CC[C@@H]2[C@@H]1CC2(C)C` is “inactive”; for `C=CC(O)CCCCC` (stereo not given) it is “inactive”; for `CN(C)CCC=C1c2ccccc2CCc2ccccc21` it is “inactive”.
Same read-out and setting: for `CC(O)COCC(C)O` (stereo not given) the value was “inactive”; for `CCO[Si](CCC#N)(OCC)OCC`, “inactive”; for `CCCc1ccc(O)cc1`, “inactive”.
Still for that read-out and setting: the entry for `c1ccc2c(c1)-c1ccc3ccc4cccc5cc-2c1c3c45` is “inactive”; for `[Cl][Dy]([Cl])[Cl]` it is “inactive”.
On to `COc1ccc(N)c(C)c1`, for which the result was inactive.
On the same count and under the same terms, for `CCc1cccc(O)c1` the value was “inactive”.
On to `O=c1cc[nH]cc1`, for which the call was inactive.
The same measure, in the same setting: for `Cc1ccccc1S` the value was “inactive”.
With `CC(CO)(CO)[N+](=O)[O-]`, the compound was classed as inactive.
On the same count and under the same terms, for `OC[C@H]1O[C@@H](O[C@H]2[C@H](O)[C@@H](O)[C@H](O)O[C@@H]2CO)[C@H](O)[C@@H](O)[C@H]1O` the value was “inactive”; for `C=CCOCC(O)CO` (stereo not given), “inactive”; for `CCC(C)(CCCC(C)C)OC(C)=O` (stereo not given), “inactive”.
Same read-out and setting: for `Brc1cc(Br)cc(Br)c1` the value was “inactive”.
Same read-out and setting: the entry for `C=CC(C)(CCC=C(C)C)OC(=O)CC` (stereo not given) is “inactive”; for `CC12CCC(C1)C(C)(C)C2O` (stereo not given) it is “inactive”; for `CC(=O)c1ccc(O)cc1` it is “inactive”.
`O=C1CCC(=O)N1`: the outcome was inactive.
Same read-out and setting: the entry for `CCCCCCCCOS(=O)(=O)O` is “inactive”; for `CCCCCC(=O)O[C@]1(C(C)=O)CC[C@H]2[C@@H]3CCC4=CC(=O)CC[C@]4(C)[C@H]3CC[C@@]21C` it is “inactive”.
On to `CCCCCCCCSCc1cc(C)c(O)c(CSCCCCCCCC)c1`, for which the result was inactive.
On the same count and under the same terms, the entry for `COc1ccccc1O` is “inactive”.
On the same count and under the same terms, for `CC(=O)c1ccc2ccccc2c1` the value was “inactive”; for `CN1CCc2cccc3c2[C@H]1Cc1ccc(O)c(O)c1-3`, “inactive”.
Same read-out and setting: for `CC1=C(C=O)C(C)(C)CCC1` the value was “inactive”; for `CC(C)CCOC(=O)CC(C)C`, “inactive”; for `O=C1OC2(c3ccc(O)cc3Oc3cc(O)ccc32)c2ccccc21`, “inactive”.
`C=C/C(C)=C/C/C=C(\C)CCC=C(C)C`: the result was inactive.
Take `CC1=CCC(C(C)(C)O)CC1` (stereo not given): the outcome was inactive.
With `CCC(C)(C)c1cc(O)c(C(C)(C)CC)cc1O`, the AC50 is 3.06 µM (active).
Turning to `CC(C)OB(OC(C)C)OC(C)C`, the compound was classed as inactive.
Same read-out and setting: the entry for `CCCCCCC(O)CCOC(C)=O` (stereo not given) is “inactive”.

The values are drawn from PubChem BioAssay (EPA / NIEHS).
